About 3,300 (0.97%) of roughly 340,000 compounds were called active. Not shown: some 9% with an inconclusive outcome. Calls come from the whole dose curve; as a rule, active = well fitted inhibition curve with a large enough effect; inconclusive = small, poorly fitted or top-dose-only effect, or effect the other way; inactive = flat fitted curve, though single readings scatter. This is one part of the list.
assay: qHTS Assay for Modulators of miRNAs and/or Inhibitors of miR-21; details: HeLa miR-21-FLuc reporter, luciferase luminescence, 48 h; actives lower the signal; note: nearly all actives have a fitted effect of over 55% in size
Outline: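 HeLa cells stably expressing CMV-driven firefly luciferase with a downstream miR-21 binding sequence, endogenously expressing miR-21, were treated with titrations (up to about 40uM final) for 48 hours at 37 degree Celsius. Luciferase luminescence was read after lysis.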
Potency is the fitted concentration of half-maximal effect.

Q: With `CCCNC(=O)c1cccc(COc2ccccc2OC)c1` as the compound, how does the Potency read?
A: 2.07 µM (active)

Q: For `CCC(=O)c1ccc(OCc2ccccc2)c(OC)c1`, which Potency is on record?
A: 6.56 µM (active)

Q: With `COc1ccccc1OCCNC(=O)c1ccc(Br)cc1` as the compound, how does the Potency read?
A: 16.5 µM (active)

Q: Which Potency does the source give for `COc1ccccc1OCCNC(=O)c1ccc2c(c1)CCC2` here?
A: 5.85 µM (active)

Q: With `Cc1ccc(OCCNC(=O)c2ccc(C)cc2)cc1` as the compound, how does the Potency read?
A: 14.7 µM (active)

Q: With `Clc1cccc(Cl)c1Cn1ccc(C2CC2)n1` as the compound, how does the Potency read?
A: 10.4 µM (active)

Q: Which Potency does the source give for `O=C(NCc1ccccc1)c1c[nH]c2cc3c(cc2c1=O)OCCO3` here?
A: 2.33 µM (active)

Q: With `Cc1ccc(N/C=C/c2onc(C)c2[N+](=O)[O-])cc1` as the compound, how does the Potency read?
A: 0.185 µM (active)

Q: With `Cc1cc(O)ccc1N/C=C/c1onc(C)c1[N+](=O)[O-]` as the compound, how does the Potency read?
A: 1.04 µM (active)

Q: Which Potency does the source give for `O=C(c1ccc2ccccc2n1)N1CCN(c2ccccc2Cl)CC1` here?
A: 16.5 µM (active)

Q: With `Oc1ccccc1N1CCN(c2ccc3ccccc3n2)CC1` as the compound, how does the Potency read?
A: 0.826 µM (active)

Q: For `CN(C)c1cnn(-c2ccccc2)c(=O)c1Cl`, which Potency is on record?
A: 14.7 µM (active)

Q: Which Potency does the source give for `CC(=O)Nc1ccc(OCC(O)Cn2ccnc2)cc1` (stereo not given) here?
A: 16.5 µM (active)

Q: With `COc1ccc(-c2cnc3ccccc3n2)cc1NC(=O)CNC(=O)c1ccccc1` as the compound, how does the Potency read?
A: 6.56 µM (active)

Q: For `CCOC(=O)c1ccc2c(c1)NCc1cccc(OC)c1O2`, which Potency is on record?
A: 3.29 µM (active)

Q: For `CCN(CC)c1ccc(/C=N/N2CCOCC2)c(O)c1`, which Potency is on record?
A: 2.93 µM (active)

Q: Which Potency does the source give for `COc1cccc(NC(=S)Nc2cc(C)cc(C)n2)c1` here?
A: 4.65 µM (active)

Q: With `Cc1cccc(NC(=O)Nc2cc(C)cc(C)n2)c1` as the compound, how does the Potency read?
A: 0.736 µM (active)

Q: Which Potency does the source give for `CSc1ccc(NC(=O)Nc2cc(C)ccn2)cc1` here?
A: 0.104 µM (active)

Q: With `Cc1ccc(NC(=O)Nc2cccc(C)n2)cc1` as the compound, how does the Potency read?
A: 2.07 µM (active)

Q: With `Cc1cc(C)nc(NC(=O)/C=C/c2ccccc2Cl)c1` as the compound, how does the Potency read?
A: 2.07 µM (active)

Q: Which Potency does the source give for `CC(NC(=O)c1ccccc1NC(=O)c1ccco1)C(=O)O` (stereo not given) here?
A: 6.56 µM (active)

Q: Which Potency does the source give for `COc1ccc(-c2csc(N)n2)cc1F` here?
A: 9.27 µM (active)

Q: Which Potency does the source give for `Nc1nc(-c2ccc3ccccc3c2)cs1` here?
A: 1.65 µM (active)

Q: With `CN(C)/C=N/c1nc(-c2ccc3ccccc3c2)cs1` as the compound, how does the Potency read?
A: 1.31 µM (active)

Q: With `COc1ccc(-c2cn3cccc(C)c3n2)cc1F` as the compound, how does the Potency read?
A: 0.927 µM (active)

Q: For `COc1ccccc1NC(=S)N/N=C/c1ccc(O)cc1`, which Potency is on record?
A: 0.736 µM (active)

Q: For `COc1ccc(/C=C/C(=O)Nc2ccccc2)cc1OC`, which Potency is on record?
A: 4.14 µM (active)

Q: With `COc1ccc(NC(=O)/C=C/c2ccccc2)cn1` as the compound, how does the Potency read?
A: 1.65 µM (active)

Q: With `CCOC(=O)c1ccc(OS(=O)(=O)c2ccccc2)c(OC)c1` as the compound, how does the Potency read?
A: 1.31 µM (active)

Q: With `COc1cc(/C=N/NC(=O)Nc2ccccc2)ccc1OC(C)=O` as the compound, how does the Potency read?
A: 8.26 µM (active)

Q: With `CCN(CC)c1ccc(/C=N/NC(=O)Nc2ccccc2)cc1` as the compound, how does the Potency read?
A: 4.14 µM (active)

Q: With `Cc1cccc(/C(N)=N/OC(=O)c2ccc(F)cc2)c1` as the compound, how does the Potency read?
A: 4.65 µM (active)

Q: For `COc1ccc(/C=C/C(=O)O/N=C(\N)c2ccccc2)cc1OC`, which Potency is on record?
A: 5.85 µM (active)

Q: With `CCCCCC(=O)N/N=C/c1ccc(N(C)C)cc1` as the compound, how does the Potency read?
A: 13.1 µM (active)

Q: With `COc1ccc(C(=O)O/N=C(\N)c2cccc(C)c2)cc1OC` as the compound, how does the Potency read?
A: 8.26 µM (active)

Q: For `O=C(/C=C/c1ccccc1)Nc1cccnc1Cl`, which Potency is on record?
A: 1.85 µM (active)

Q: Which Potency does the source give for `COc1ccc2c(c1)CC/C2=N\OC(=O)c1cccc(C)c1` here?
A: 4.14 µM (active)

Q: With `Cc1ccccc1/C(N)=N/OC(=O)/C=C/c1ccccc1` as the compound, how does the Potency read?
A: 5.21 µM (active)

Q: Which Potency does the source give for `CC(=O)Oc1ccc(/C=N/NC(=S)Nc2ccccc2)cc1` here?
A: 0.656 µM (active)

Q: Which Potency does the source give for `COc1ccc(C(=O)O/N=C(\N)c2ccccc2)cc1OC` here?
A: 2.07 µM (active)

Q: For `C=CCn1cccc(C(=O)Nc2ccc(N(C)C)cc2)c1=O`, which Potency is on record?
A: 4.65 µM (active)

Q: For `Clc1cccc(-c2cc3nc4c(c(NCc5ccco5)n3n2)CCCC4)c1`, which Potency is on record?
A: 2.93 µM (active)

Q: For `c1ccc(CSc2ccc(-c3cccs3)nn2)cc1`, which Potency is on record?
A: 2.93 µM (active)

Q: With `Fc1cccc(CSc2ccc(-c3cccs3)nn2)c1` as the compound, how does the Potency read?
A: 4.14 µM (active)

Q: Which Potency does the source give for `Cc1cccc(CSc2ccc(-c3cccs3)nn2)c1` here?
A: 7.36 µM (active)

Q: With `c1ccc(CSc2ccc(-c3cccnc3)nn2)cc1` as the compound, how does the Potency read?
A: 6.56 µM (active)

Q: With `CCOc1ccc(Nc2cc(C)c3ccccc3n2)cc1` as the compound, how does the Potency read?
A: 18.5 µM (active)

Q: Which Potency does the source give for `COc1ccc(Nc2cc(C)c3ccccc3n2)cc1` here?
A: 5.85 µM (active)

Q: Which Potency does the source give for `Cc1cc(Nc2ccccc2)nc2cc(O)ccc12` here?
A: 13.1 µM (active)

Q: With `COc1ccc(Nc2nc(C)c3ccccc3n2)cc1` as the compound, how does the Potency read?
A: 3.29 µM (active)

Q: Which Potency does the source give for `Cc1ccc(CN=c2c([N+](=O)[O-])nn(-c3ccc4c(c3)OCCO4)n2O)cc1` here?
A: 1.31 µM (active)

Q: For `COc1ccc(-n2nc([N+](=O)[O-])c(=NCc3ccc4c(c3)OCO4)n2O)cc1`, which Potency is on record?
A: 1.65 µM (active)

Q: For `COc1ccc(-n2nc([N+](=O)[O-])c(=NCc3cccnc3)n2O)cc1`, which Potency is on record?
A: 2.33 µM (active)

Q: With `O=[N+]([O-])c1nn(-c2ccc3c(c2)OCCO3)n(O)c1=NCc1ccc(F)cc1` as the compound, how does the Potency read?
A: 1.17 µM (active)

Q: Which Potency does the source give for `CCOC(=O)c1sc(NC(=O)c2sccc2C)cc1C` here?
A: 0.369 µM (active)

Q: Which Potency does the source give for `CCOC(=O)c1sc(NC(=O)C2CCC2)cc1C` here?
A: 4.65 µM (active)

Q: For `CCOC(=O)c1sc(NC(=O)c2ccccc2)cc1C`, which Potency is on record?
A: 0.521 µM (active)

Q: With `COc1ccc2[nH]c(=O)c(CNc3ccccc3C)cc2c1` as the compound, how does the Potency read?
A: 7.36 µM (active)

Q: With `O=C(N=Nc1c(O)n(Cc2ccccc2)c2ccccc12)c1ccc(O)cc1` as the compound, how does the Potency read?
A: 6.56 µM (active)

Q: For `Cc1ccc(NC(=O)CSCc2ccc(F)cc2)cc1`, which Potency is on record?
A: 6.56 µM (active)

Q: Which Potency does the source give for `O=C(CSCc1ccccc1)Nc1ccc(F)c(F)c1` here?
A: 14.7 µM (active)

Q: Which Potency does the source give for `O=C(CSCc1c(F)cccc1F)Nc1ccccc1` here?
A: 5.85 µM (active)

Q: For `O=C(CSCc1ccccc1)Nc1cccc(F)c1`, which Potency is on record?
A: 13.1 µM (active)

Q: For `NC(=O)c1cccnc1Nc1cccc([N+](=O)[O-])c1`, which Potency is on record?
A: 6.56 µM (active)

Q: For `Cc1ccc(NC(=O)c2cccc3cccnc23)cc1`, which Potency is on record?
A: 3.69 µM (active)

Q: For `O=C(NCCc1ccccc1F)c1cccc2cccnc12`, which Potency is on record?
A: 3.29 µM (active)

Q: Which Potency does the source give for `Cc1ccc(Nc2ncccc2C(N)=O)cc1` here?
A: 1.65 µM (active)

Q: With `Cc1cc(Cl)ccc1Nc1ncccc1C(N)=O` as the compound, how does the Potency read?
A: 2.07 µM (active)

Q: Which Potency does the source give for `Cc1ccc(Nc2ncccc2C(N)=O)cc1[N+](=O)[O-]` here?
A: 3.29 µM (active)

From PubChem BioAssay AID2289 (National Center for Advancing Translational Sciences (NCATS), 2010)
